Source: PubChem (several laboratories)
PP5 primary: inhibitors of human protein phosphatase 5 (PP5); P53041; hit rate 0.18% among 320,000; purified PP5c, OMFP substrate fluorescence; inhibition, % at 6.7 µM;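 active = inhibition above the campaign's mean inhibition across all tested compounds plus 3 SD, cut at about 9.5% in these data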;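 also: 0% = DMSO only and 100% = 100 µM cantharidin control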
PREPL inhibitor: inhibitors of human prolyl oligopeptidase-like enzyme PREPL | recombinant PREPL, fluorescence polarization activity-based probe | Q4J6C6 | AID 2751 | hit rate 0.68% among 320,000 | inhibition, % at 5.96 µM; in the data active = inhibition above about 43%;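 also: 0% = enzyme with DMSO and 100% = wells lacking enzyme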
Target sequence (Q4J6C6 whole entry, looked up): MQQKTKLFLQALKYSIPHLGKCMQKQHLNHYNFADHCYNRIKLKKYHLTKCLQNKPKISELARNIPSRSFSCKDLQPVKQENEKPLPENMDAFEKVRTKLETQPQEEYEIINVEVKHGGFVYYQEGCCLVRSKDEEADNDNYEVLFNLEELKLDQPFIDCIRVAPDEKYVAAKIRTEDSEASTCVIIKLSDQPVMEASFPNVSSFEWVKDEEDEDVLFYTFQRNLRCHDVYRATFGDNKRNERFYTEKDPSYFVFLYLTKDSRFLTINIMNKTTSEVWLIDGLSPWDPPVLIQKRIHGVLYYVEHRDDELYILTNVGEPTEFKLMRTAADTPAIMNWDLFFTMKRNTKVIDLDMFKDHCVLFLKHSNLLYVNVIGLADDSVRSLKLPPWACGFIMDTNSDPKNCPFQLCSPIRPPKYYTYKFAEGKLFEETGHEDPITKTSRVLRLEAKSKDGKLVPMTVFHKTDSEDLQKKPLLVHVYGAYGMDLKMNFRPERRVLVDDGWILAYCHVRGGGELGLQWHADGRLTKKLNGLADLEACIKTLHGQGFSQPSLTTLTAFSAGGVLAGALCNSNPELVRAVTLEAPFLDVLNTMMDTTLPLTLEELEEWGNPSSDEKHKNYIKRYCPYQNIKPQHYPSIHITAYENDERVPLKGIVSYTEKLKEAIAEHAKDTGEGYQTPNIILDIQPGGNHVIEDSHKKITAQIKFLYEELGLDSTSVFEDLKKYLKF
Rpn11 inh: blocks the human proteasome subunit Rpn11 | O00487 | human 26S proteasome, Ub4-pepOG fluorescence polarization; 20S core pre-blocked with epoxomicin | inhibition, % at 20 µM | hit rate 0.59% among 360,000;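 active = inhibition at 20 µM, scaled to each plate's controls, above about 33%, limit read from the data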
NadD block: blocks S. aureus nicotinate mononucleotide adenylyltransferase. AID 602399. inhibition, % at 20 µM. hit rate 0.78% among 360,000. purified NadD enzyme, colorimetric absorbance read-out; in the data active = inhibition above about 26%
PP1 inh: counter-screen for PP5 inhibitors: inhibitors of human PP1-alpha; AID 2235; inhibition, % at 6.7 µM; purified PP1alpha, OMFP fluorescence; P62136; hit rate 0.9% among 320,000;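 active = inhibition above the mean inhibition of all tested compounds plus 3 SD, computed separately for each screening campaign, cut at about 15% in these data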
PP5 conf: PP5 (human) inhibition, confirmation; shares compounds with PP5 primary; Purified PP5, fluorogenic phosphatase substrate, fluorescence; inhibition, % at 6.7 µM; hit rate 22% among 460; AID 2331; in the data active = inhibition above about 9.5%
PP1 counter 3x: PP1 phosphatase inhibition, counter-screen for PP5 inhibitors; shares compounds with PP5 primary; PP1 enzyme, fluorescent phosphatase substrate; inhibition, % at 6.7 µM; hit rate 4% among 460; in the data active = inhibition above about 16%
An asterisk follows results filed as active; · = no result given. Most compounds without a hit are left out; they make up all but 2.4% or so of the library.

SMILES	PP5 primary	PREPL inhibitor	Rpn11 inh	NadD block	PP1 inh	PP5 conf	PP1 counter 3x
CCN(CC)S(=O)(=O)c1cccc(C(=O)N/N=C/c2cc(OC)c(O)c(OC)c2)c1	1	4	-3	5	0	·	·
CC(=O)Nc1ccc(NC2=C/C(=N/S(=O)(=O)c3cccs3)c3ccccc3C2=O)cc1	14*	19	-6	-3	3	32*	0
O=C(O)CSc1ncnc2scc(-c3ccccc3)c12	-2	0	1	-2	0	·	·
O=C(c1ccc(C(F)(F)F)cc1)c1c[nH]c(C(=O)NCCCn2ccnc2)c1	12*	-9	-3	3	-3	-2	-3
O=C(CCC(=O)N1CCOCC1)Nc1nnc(C2CCCCC2)s1	12*	6	-5	1	-3	-5	-4
COc1ccc(-c2n[nH]c(C)c2-c2ccc(Cl)cc2)c(O)c1OC	10*	-2	-41	4	6	4	5
Cc1cc(OCC(F)(F)C(F)(F)C(F)(F)C(F)(F)C(F)(F)C(F)F)nc(N)n1	15*	-6	-7	-16	8	10	11
CCc1nc2ccc(C(=O)Nc3cc(-c4ccccc4)ccc3OC)cn2c1N(C)Cc1nccs1	·	·	22	1	·	·	·
COc1ccc2nc(C(F)(F)C(F)(F)F)c(C#N)c(N)c2c1	9.8*	6	-5	-5	6	9	7
O=S1(=O)CC(O)C(O)CS1 (centres undefined)	·	·	·	12	·	·	·
Cc1ccc(NC(=O)c2ccccc2F)cc1S(=O)(=O)N1CCCCCC1	11*	13	-3	-13	-3	0	-1
CCC(=O)N1CCc2cc(Br)c(S(=O)(=O)CCC(=O)NCCc3ccccc3)cc21	·	·	-3	1	·	·	·
CCC(=O)N1CCN(c2cc3c(cc2F)c(=O)c(C(=O)O)cn3CC)CC1	-1	2	-5	-5	1	·	·
CN1CCN(CC(=O)NN(Cc2ccccc2)c2ccccc2)CC1	12*	-1	14	-10	-2	2	-4
Cc1ccc(C(=O)N=c2sccn2C)cc1C	0	0	8	2	0	·	·
O=C(CSc1nnc(-c2cccs2)o1)NCC1CN(Cc2ccccc2)CCO1 (centres undefined)	19*	2	-3	-2	-1	-4	-6
CC1CCN(CCCNC(=O)c2coc3nc4ccccc4nc23)CC1	3	13	2	-1	-2	·	·
COc1cc2c(cc1OC)C1(Nc3c-2c(C)nn3-c2ccccc2)C(=O)Nc2ccccc21 (centres undefined)	4	19	2	0	-1	·	·
COc1ccc(C(=O)Nc2nnc(Cc3ccc(OC)c(OC)c3)s2)cc1	0	12	-9	-6	5	·	·
CCOC(=O)CNC(=O)c1cc(C)oc1C	14*	6	·	·	-2	0	-1
O=C(NNC(=O)c1cc(-c2ccccc2)nc2ccccc12)Nc1cccc(Cl)c1	4	-50	0	10	3	·	·
COc1cc(CN2CCN(Cc3ccc(C(F)(F)F)cc3)CC2)cc(OC)c1OC	1	-13	4	-6	5	·	·
CCOc1cc(S(=O)(=O)n2cc(-c3ccc(F)cc3)c(N)n2)cc(OCC)c1OCC	11*	12	-3	-6	6	5	0
COc1ccccc1CC(=O)O/N=C(\N)Cc1cccc2ccccc12	12*	1	8	1	5	-2	-3
Cc1c(N=c2c(=O)c3ccccc3c2=O)c(=O)n(-c2ccccc2)n1C	13*	43*	·	·	2	35*	12
SMILES	PP5 primary	PREPL inhibitor	Rpn11 inh	NadD block	PP1 inh	PP5 conf	PP1 counter 3x
O=c1c2ccc(Cl)cc2[nH]c(=S)n1Cc1cccnc1	11*	-14	-10	3	-3	-4	-3
CCN(CC)CCN(Cc1cc2cc3c(cc2[nH]c1=O)OCO3)C(=S)NCCCOC	12*	-5	0	-6	1	-5	-4
Cc1c[n+](CC(=O)c2ccccc2)cs1	-2	6	3	2	-3	·	·
COc1ccc(OC)c(N2Cc3ccccc3C2)c1	1	3	-16	15	1	·	·
CCCCOc1ccc(C(=O)NCCOc2cccc(OC)c2)cc1	9.8*	11	-2	-9	-1	-1	-1
Nc1ncc(Br)cc1S(=O)(=O)Nc1cc(C(F)(F)F)cc(C(F)(F)F)c1	9.6*	-10	15	-3	8	5	12
CC[C@@H](C)[C@@H]1CN([C@@H](C)CN2CCC[C@H]2CN2C(N)=NC[C@H]2CC(C)C)C(=N)N1CCCC1CCCC1	·	41	-11	-7	·	·	·
Cc1ccc(-n2c(C)cc(C(=O)COC(=O)c3ccc[nH]c3=O)c2C)cc1	0	3	-2	1	12	·	·
O=C(O)c1ccc(S(=O)(=O)/N=C2\C=C(Nc3ccccc3F)C(=O)c3ccccc32)cc1	9.6*	31	5	9	6	42*	12
CN(C)S(=O)(=O)Nc1cccc(Br)c1	1	12	1	-7	-2	·	·
CN(C)C(=O)c1ccc(NC(=O)c2cccc(-n3cnnn3)c2)cc1	·	·	-3	5	·	·	·
COc1ccc(NC(=O)/C=C/c2ccccc2)c([N+](=O)[O-])c1	3	9	-1	-2	3	·	·
CCCOc1ccc(C(=O)N/N=C/c2c[nH]c3ccc(Br)cc23)cc1	12*	17	2	6	4	5	2
CCNCc1cc(Br)c(OCC(=O)Nc2ccccc2)c(OC)c1	9.9*	-16	-1	5	0	0	-3
O=S(=O)(NCc1ccccc1)c1ccc(Cl)cc1	0	-15	2	-2	-2	·	·
COc1cc(C=O)ccc1OCCSc1ccc(Cl)cc1	15*	15	5	-1	0	-1	-1
CCCCCCCC(=O)OCC(=O)[C@@]1(O)CC[C@H]2[C@@H]3CCC4=CC(=O)CC[C@]4(C)[C@H]3[C@@H](O)C[C@@]21C	11*	-5	4	0	-9	3	4
CN(C)S(=O)(=O)c1ccc(Cl)c(C(=O)NNC(=O)c2ccc3c(c2)OCO3)c1	-1	1	2	1	-7	·	·
COc1ccc(OCCNC(=O)c2cccc(Oc3ccc(C(F)(F)F)cc3[N+](=O)[O-])c2)cc1	10*	14	3	2	3	3	-3
CC1(C)C=Cc2c(ccc3c2OC[C@H](c2ccc(O)cc2O)C3)O1	9.6*	5	3	-9	4	8	5
CCn1c(NC(=O)c2ccco2)c(-c2ccccc2Cl)c(=O)c2ccccc21	12*	-7	-6	-6	-1	-8	-5
Cc1cc(C2(c3ccc(O)c(C)c3)C(=O)Nc3ccccc32)ccc1O	16*	0	6	-3	8	6	5
